Results: PubChem BioAssay (NCI)
Several values for one entry are separate records, joined by “and”; a condition that tells them apart may be missing. Identical values can stand only once. Compounds without any hit were thinned out: in the full panel of roughly 83,000, 20% have a hit.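 Plates (96-well) were seeded with cells, treated with compound at one concentration, and incubated for 48 hours before percent growth was determined.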 Activity calls are given as the source filed them. The calls were made as follows: active = growth percent below 10; inactive = the rest.

The compounds below were run on HL-60(TB) leukemia (assay: NCI-60 one-dose screen, 48 h (100 = growth as untreated, 0 = no growth, -100 = all killed)). Conditions: 10 µM unless noted.
ClCC(Cl)[C@@H]1CC2C=CC1C2 (stereo not given in full) was tested, and the growth was 104% (inactive). O=C(O)C1C2CC3C(OC(=O)C31)C2Br (stereo not given) was tested, and the growth was 97% (inactive) and 103% (inactive). In the case of O=C(c1ccccc1)c1ccc(Oc2ccc([N+](=O)[O-])cc2[N+](=O)[O-])cc1, the growth was 43.6% (inactive). For CCCCN(CCCC)CCCCCCCCCCO, the growth was 95.1% (inactive). For C/C(O)=C(/C=N\C(=S)Nc1ccc(S(=O)(=O)Nc2nccs2)cc1)C(=O)Nc1ccccc1C, the growth was 105% (inactive). With O=C(/C=C/c1ccccc1)c1cccc(O)c1 the growth was 72.1% (inactive). For O=C1C=CC(=O)N1c1ccc2ccccc2c1, the growth was 83.9% (inactive) and 88.8% (inactive). With Nc1nc2ccccc2c2c1S(=O)(=O)c1ccc(Cl)cc1C2=O the growth was -24.2% (active). O=C(c1cc(-c2ccc(Cl)cc2)nc2ccccc12)N1N=C(c2ccccc2)CC1c1cc(-c2ccccc2)nn1-c1ccccc1 (stereo not given) was tested, and the growth was 91.6% (inactive). COc1ccc2c(c1)CCCC21C(=O)Nc2ccccc21 (stereo not given) was tested, and the growth was 88% (inactive). With OCc1n(Cc2ccc3ccccc3c2)cc[n+]1Cc1ccc2ccccc2c1 the growth was 6.82% (active). In the case of O=C(/C(=C/c1ccc([N+](=O)[O-])cc1)SCc1ccc(Cl)cc1)c1ccc(F)cc1, the growth was 59.5% (inactive). For CN(C)C(C(N)=O)c1ccc(Cl)cc1 (stereo not given), the growth was 89.6% (inactive). For COc1ccc(/C=N/NC(=O)Cn2c(Cc3cccc4ccccc34)nc3ccccc32)cc1, the growth was 93.2% (inactive). O=c1cc(-c2ccccc2)oc2cc(OCc3cn(Cc4ccc(F)cc4)nn3)cc(O)c12 was tested, and the growth was 104% [100 µM] (inactive). With Cn1cc(-c2ccc3nc(-c4ccc(CC(=O)ONc5cc(C(C)(C)C)on5)cc4)cnc3c2)cn1 the growth was 29% (inactive). In the case of CC#CC#Cc1cccc(=O)o1, the growth was 18.1% (inactive). For COc1ccc2cc(C(=O)c3coc4ccc(O)cc34)ccc2c1, the growth was 73.2% (inactive). For C=CCn1c(SCC(=O)Nc2ccc(C(=O)/C=C/c3ccc(Cl)cc3)cc2)nnc1-c1cc(-c2ccc(S(N)(=O)=O)cc2)nc2ccccc12, the growth was 75.7% (inactive). With CCCCCCCSc1ncnc2[nH]ncc12 the growth was 87.4% (inactive). In the case of C=C(C)[C@@H]1CC[C@]2(C(=O)OCCCC[P+](c3ccccc3)(c3ccccc3)c3ccccc3)CC[C@]3(C)[C@H](CC[C@@H]4[C@@]5(C)CC[C@H](OC(=O)C(Cl)Cl)C(C)(C)[C@@H]5CC[C@]43C)[C@@H]12, the growth was -49.9% (active). For COc1ccc(C(=O)c2cc(OC)c(OC)c(OC)c2)cc1/C=C/C(=O)c1ccc(OC)c(OC)c1, the growth was 19.1% (inactive). For CC(C)Oc1ccc2cc(-c3nn(CC4CCNCC4)c4ncnc(N)c34)ccc2c1, the growth was 63.8% (inactive) and -56.6% (active). COc1ccc(CC(=O)Nc2nn3c(-c4cc(C(F)(F)F)cc(C(F)(F)F)c4)nnc3s2)cc1 was tested, and the growth was 52% (inactive). In the case of CCN(CC)c1ccc(C(=N)c2ccc(N(CC)CC)cc2)cc1, the growth was -23.4% (active). COc1cc(N2C(=O)[C@H](O)C2c2ccc(SC)cc2)cc(OC)c1OC (stereo not given in full) was tested, and the growth was -41% (active). With Fc1ccc(CNc2cccc3[nH]c(C(F)(F)F)nc23)cc1 the growth was 55% (inactive). O=C1CC2(O)CSc3nc(=O)cc(n32)N1 (stereo not given) was tested, and the growth was 100% (inactive). With N#CCCN=Nc1c(O)[nH]c2ccc(F)cc12 the growth was 110% (inactive). For Nc1ccc(S(=O)(=O)Nc2ncccn2)cc1, the growth was 105% (inactive). For O=C1/C(=C/c2ccc(Cl)cc2)SC(=S)N1CCc1ccc(O)cc1, the growth was 76.6% (inactive). In the case of O=C(N/N=C/c1ccc(F)cc1)c1ccc(C(F)(F)F)nc1Nc1cccc(C(F)(F)F)c1, the growth was -37.2% (active). In the case of Cc1cccc(CO)c1, the growth was 109% (inactive). With O=C1C=Cc2ccccc2/C1=C/c1nc(-c2ccccc2)oc1O the growth was 101% (inactive). In the case of N#Cc1ccc(OCc2nc(N)nc(N)c2-c2ccc(Cl)c(Cl)c2)cc1, the growth was 21.7% (inactive). COc1ccc2c(c1)C(=O)c1c-2c(OCCN(C)C)nc2cc(OC)ccc12 was tested, and the growth was 27.2% (inactive). C=CCSc1nc2ccccc2cc1/C=N/O was tested, and the growth was 92.1% (inactive). In the case of COC(=O)[C@H](CC(C)C)NC(=O)NC(=O)NC(=O)CI, the growth was 50.7% (inactive). In the case of CN1CCN(CCOc2cc(OC3CCOCC3)c3c(Nc4c(Cl)ccc5c4OCO5)ncnc3c2)CC1, the growth was 101% (inactive). COc1ccc(CC(C#N)c2ccc(Cl)cc2)cc1 (stereo not given) was tested, and the growth was 84% (inactive).
